DT40 TDP1 no CPT = qHTS for Inhibitors of human tyrosyl-DNA phosphodiesterase 1 (TDP1): qHTS in cells in absence of CPT | DT40 Tdp1-/- hTDP1 cells, no CPT, ATP luminescence, 48 h | Potency, µM (top dose mostly 46.2 µM), for the others: at the top dose activity change, negative = growth inhibition, usual class: inhibitors | 15% of 420,000 active; note: potency is the fitted concentration of half-maximal effect; nearly all actives have a fitted effect of over 55% in size
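A cellular qHTS used chicken DT40 cells lacking endogenous Tdp1 but carrying stably transfected human TDP1. Compounds were applied without camptothecin, and cell growth kinetics were judged by ATP-dependent luminescence after ≥48 hr.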
ELG1 DNA repair = qHTS screen for small molecules that inhibit ELG1-dependent DNA repair in human embryonic kidney (HEK293T) cells expressing luciferase-tagged ELG1; HEK293T ELG1-luciferase reporter, luminescence, 16 h; DNA damage induced by 5-fluorouridine; Potency, µM (doses to about 46.1 µM), without a hit: at the highest dose activity change, negative = inhibition, hits mostly inhibitors; 2.3% of 330,000 active; AID 504467, 2011; note: potency is the fitted concentration of half-maximal effect; nearly all actives have a fitted effect of over 55% in size
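DMSO vehicle served as the neutral condition. Each well held 2,000 cells given 5-fluorouridine plus compound; after 16 hr at 37 °C/5% CO2, ONE-Glo was added and luciferase measured 30 min later.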
HT1080NT lethal = qHTS for induction of synthetic lethality in tumor cells producing 2HG: qHTS for the HT-1080-NT fibrosarcoma cell line; 1.6% of 360,000 active; Potency, µM (top dose mostly 46.1 µM), for inactives: top-dose activity, negative = less viability, hits mostly cytotoxic; HT-1080-NT fibrosarcoma viability, CellTiter-Glo ATP luminescence, 48 h;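 note: NT is the 2HG producing partner of a matched IDH1 knockdown line; potency is the fitted concentration of half-maximal effect; 0% = DMSO-treated cells and -100% = media-only wells without cells; nearly all actives have a fitted effect of over 55% in size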
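HT-1080-NT fibrosarcoma cells (2HG-overproducing), 750 cells/well in RPMI with 5% FBS, dosed after 2 h and incubated 48 h at 37C. CellTiter-Glo luminescence normalized to DMSO and no-cell wells; concentration-response curves fitted and classed.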
HT1080 IDH1KD tx = qHTS for induction of synthetic lethality in tumor cells producing 2HG: qHTS for the HT-1080-IDH1KD cell line | AID 686971, 2013 | HT-1080 IDH1 knockdown viability, ATP luminescence, 48 h | 2% of 360,000 active | Potency, µM (top dose mostly 46.1 µM), without a hit: at the top dose activity, negative = toxicity, usual class: cytotoxic;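 note: potency is the fitted concentration of half-maximal effect; 0% = DMSO wells and -100% = cell-free medium wells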
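Viability of IDH1-knockdown HT-1080 fibrosarcoma cells was assessed by CellTiter-Glo after 48 h at 37 °C with titrated compound; concentration-effect curves were classified by fit quality and response size.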
TDP1 cell CPT = qHTS for Inhibitors of human tyrosyl-DNA phosphodiesterase 1 (TDP1): qHTS in cells in presence of CPT | chicken DT40 Tdp1-/-;hTDP1 cells + 20 nM CPT, ATP luminescence, 48 h | Potency, µM (top dose mostly 46.2 µM), inactives show at the highest dose activity change, negative = growth inhibition, most hits filed as inhibitors | 12% of 420,000 active; note: potency is the fitted concentration of half-maximal effect; nearly all actives have a fitted effect of over 55% in size
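Chicken DT40 Tdp1-/- cells complemented with human TDP1, 400 cells/well, exposed to compounds plus 20 nM camptothecin for at least 48 h at 37 C; viability read as ATP content by CellTiter-Glo luminescence.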
IL-1B inflam inh = qHTS for Inhibitors of Inflammasome Signaling: IL-1-beta AlphaLISA Primary Screen. 4.7% of 360,000 active. AID 743279, 2014. activity change, % at 57.5 µM. THP-1 LPS/ATP IL-1B secretion, AlphaLISA, 16 h; hits give low values; in the data active = activity change below about -50%; inconclusive = mostly about -30% to -49%
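THP-1 cells pretreated 1 hr with compounds (up to 57.5 uM final), then stimulated with LPS (250 ng/mL final) plus ATP (1.25 mM final); secreted IL-1B measured by AlphaLISA after 16 hr, decreased signal indicating inhibition.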
An asterisk follows results filed as active; u = inconclusive; x = not tested or not shown; [ ] = remark or other dose. Sampled rows, rich in hits. Any-hit rate of the full collection: about 19%. Unless noted, calls come from the whole dose curve; as a rule, active = well fitted curve in the direction sought with a large enough effect; inconclusive = small, poorly fitted or top-dose-only effect, or another doubt; inactive = no such curve, though single readings can be large; an effect the other way counts as inactive or inconclusive. Unless noted, % is set by controls: 0 for no effect and ±100 for the full control effect.

SMILES | DT40 TDP1 no CPT | ELG1 DNA repair | HT1080NT lethal | HT1080 IDH1KD tx | TDP1 cell CPT | IL-1B inflam inh
CCOc1ccc(-n2c(SCC(=O)N3CCCCCC3)nc3c([nH]c4ccccc43)c2=O)cc1 | 23µM* | x | x | x | 21µM* | x
O=C(Nc1ccc(NC(=S)NC(=O)c2cccs2)cc1)c1ccccc1 | -19% | u | -4% | -22% | -19% | 4
COc1ccc(N(CC(=O)NCCc2ccccc2)S(=O)(=O)c2ccc(OC)c(OC)c2)cc1 | -28% | x | x | x | -15% | x
Oc1ccc(CN2CCN(c3ccccc3)CC2)c2cccnc12 | 3.3µM* | u | 1.1µM* | 0.71µM* | 5.2µM* | 112
N#CC(C#N)=C1C=CC=CN1/C(=C\c1ccco1)C(=O)c1ccccc1 | 1.5µM* | u | u | u | 1.3µM* | -98*
CCCn1c(NC(=O)c2ccc(Cl)c(S(=O)(=O)N3CCCC3)c2)nc2ccccc21 | 16µM* | u | u | u | 23µM* | -13
CC(C)C[C@@H]1COc2cccc(N3CCN(Cc4ccccc4F)CC3)c2S(=O)(=O)N1 | u | x | -3% | -17% | u | -7
CCOc1ccc(CNC(=S)N/N=C/c2ccc(OC)c(OC)c2)cc1 | u | u | -1% | 16% | -17% | 0
CCOc1ccc(C2=Nn3c(nnc3-c3ccc(OC)cc3)SC2)cc1 | 2.6µM* | u | u | 6.5µM* | 2.1µM* | 20
Cc1nn(Cc2ccc(Cl)c(Cl)c2)c(C)c1NC(=O)c1sc2ccccc2c1Cl | 15µM* | u | -20% | u | u | -9
CCN=C1SC(C(=O)Nc2ccc(OC)cc2)CC(=O)N1CC (centres undefined) | -4% | -2% | 11% | -1% | 8% | -5
COc1cccc(-c2noc(C3CCCN(C(=O)c4ccccc4OC)C3)n2)c1 (centres undefined) | u | u | -1% | -2% | u | 21
O=C(NC(c1ccccc1)c1cnccn1)C1CCN(Cc2ccc(Cl)c(Cl)c2)CC1 (centres undefined) | 13µM* | x | u | u | 9.2µM* | -24
COCc1cc(N2CCOCC2)nc(SCc2ccc(Cl)cc2)n1 | -26% | u | -7% | -2% | -18% | 0
COc1ccc(NC(=O)CSc2nc3ccccc3c(=O)n2CCCC(=O)NCC2CCCO2)c(OC)c1 (centres undefined) | -12% | u | 16% | 6% | u | -30
COC(=O)c1cc(-c2c(C)oc3cc(OC(C)C)ccc3c2=O)c(C)o1 | 15µM* | u | 6% | 0% | 15µM* | -6
CN(C)CC/C=C1\c2ccc(F)cc2Sc2cc(F)c(Cl)cc21 | u | x | u | u | u | -61*
Cn1c(=O)c2sccc2n2c(CCC(=O)NCc3ccc(F)cc3)nnc12 | 0% | x | x | x | 4% | x
O=C(NCc1cccnc1)C1CCN(C(=O)c2ccc(Cl)cc2Cl)CC1 | -12% | 12% | 1% | 1% | -15% | 1
COc1ccc(CNC(=O)C2CCCN(S(=O)(=O)c3ccc(-n4cnnn4)cc3)C2)cc1 (centres undefined) | -22% | -3% | -2% | 2% | -2% | 43
CC(C)(C)C1CCC(C(=O)Nc2ccc(N3CCOCC3)cc2N2CCOCC2)CC1 (centres undefined) | u | 15µM* | 0% | 5% | u | -21
O=C(NC1=NCCS1)c1cc(-c2cccnc2)nc2ccccc12 | 21µM* | u | -8% | -20% | 16µM* | 1
Cc1c(Cl)c(=O)n2c(=O)c(Cl)c(C)n12 | -15% | -6% | 13% | 5% | 2% | 13
Nc1c(C(=O)NC2CCCC2)c2nc3ccccc3nc2n1/N=C/c1ccco1 | -28% | -11% | -2% | -5% | 1% | -15
Cc1cc(C)cc(OCC(=O)Nc2ccc(F)cc2)c1 | -29% | -1% | 13% | 14% | 3% | -52*
SMILES | DT40 TDP1 no CPT | ELG1 DNA repair | HT1080NT lethal | HT1080 IDH1KD tx | TDP1 cell CPT | IL-1B inflam inh
Cc1ccc(CNC(=O)C2c3ccccc3C(=O)N3CCc4ccccc4C23)o1 (centres undefined) | 23µM* | -6% | -1%[9.24 µM] | u | u | -4
COc1ccccc1CNc1ncnc2cc(Cl)ccc12 | u | -8% | -12% | -18% | u | 55
COc1ccc([N+](=O)[O-])cc1NC(=O)Nc1ccc(OC)c(OC)c1 | u | 15µM* | -1% | -16% | u | -85*
CCOC(=O)c1cccc(NS(=O)(=O)c2ccc3[nH]c4c(c3c2)CCCC4)c1 | u | x | x | x | 23µM* | x
CN1CC(c2ccccc2)C2(SC(=S)N(Cc3ccco3)C2=O)C12C(=O)Nc1ccccc12 (centres undefined) | 11µM* | u | u | u | -94% | -69*
CCN(CC(=O)Nc1ccc(NC(C)=O)cc1)C(=O)Cc1ccc(S(=O)(=O)N2CCOCC2)s1 | 14% | 28% | -1% | 12% | -26% | 5
CCOc1ccccc1C(=O)NCC(=O)Nc1ccc(-c2ccccc2)cc1 | u | 1% | 0% | -11% | -2% | 30
CCC(C(=O)NC(N)=O)c1ccccc1 (centres undefined) | 14% | x | x | x | 13% | x
O=C(CSc1nccn1Cc1ccc(F)cc1)NCc1ccco1 | -6% | x | x | x | -13% | x
CCOC(=O)c1cc2c(ccn2C)n1CC(=O)N(Cc1ccccc1)c1ccccc1 | u | -10% | -9% | -16% | 23µM* | -72*
Cc1ccc(CNC(=O)c2ccc(-c3nc(CS(=O)c4ccccc4)c(C)o3)cc2)cc1 (centres undefined) | 8.2µM* | x | x | x | 18µM* | x
